In PubChem BioAssay:
Results filed as inconclusive are left out. Activity calls are given as the source filed them.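 Rule for the calls, unless noted: active = GFP response above 150% of the DMSO level; inconclusive = fewer than 70 events counted for a yeast strain; inactive = the rest.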

Assays:
[1] = yeast TOR pathway RPL19A-GFP modulators, primary screen, cell-based, S. cerevisiae, multiplex flow cytometry (AID 1862; in the data active = percent of DMSO control GFP below about 86%;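 note: lower values mimic rapamycin by blocking the RPL19A rise seen in DMSO cells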); conditions: S. cerevisiae RPL19A-GFP strain, flow cytometry fluorescence, 3 h; at 10 µM; stronger effect = lower value
[2] = modulators of MEP2-GFP levels in yeast, primary screen, S. cerevisiae, multiplex flow cytometry (AID 1867;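 active = GFP response, as percent of the DMSO control, above the screen-wide mean plus 3 SD, about 139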;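 note: median GFP channel fluorescence of barcode-gated MEP2-GFP cells measured by flow cytometry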); conditions: S. cerevisiae MEP2-GFP strain, 3 h, at 10 µM, stronger effect = higher value, 100% means same as DMSO wells
[3] = modulators of CIT2-GFP expression in yeast, primary screen, S. cerevisiae, GFP fusion, multiplex flow cytometry (AID 1870;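 active = percent response above a set limit, the screen-wide mean plus 3 SD, cut at about 130% in these data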;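 note: barcoded CIT2-GFP strain pooled with four other GFP strains with rapamycin as positive control; median GFP fluorescence per well over plate mean of DMSO wells so 100% = DMSO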); conditions: 3 h, at 10 µM, stronger effect = higher value
[4] = modulators of LAP4-GFP expression in yeast, primary screen, S. cerevisiae, multiplex flow cytometry (AID 1873;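 active = GFP signal, as percent of the solvent control, above the screen mean plus 3 SD, about 149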); conditions: 3 h, at 10 µM, stronger effect = higher value
[5] = modulators of AGP1-GFP expression in yeast TOR pathway, primary screen, cell-based, multiplex flow cytometry, S. cerevisiae (AID 1887;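 active = GFP signal above the screen-wide mean plus 3 SD, that is over about 124.5% of the solvent control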;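 note: AGP1-GFP fusion strain of S. cerevisiae within a five-strain barcoded multiplex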); conditions: 3 h, at 10 µM, stronger effect = higher value
[6] = RPL19A-GFP modulators, yeast TOR pathway, confirmation, cell-based, S. cerevisiae, flow cytometry, cherry picks, mother/daughter gates (AID 2270;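 active = GFP response below 50% of the DMSO control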); conditions: S. cerevisiae RPL19A-GFP strain, 3 h, at 10 µM, stronger effect = lower value, 100 = same GFP as DMSO wells
[7] = LAP4-GFP expression modulators in yeast, confirmation, cell-based, cherry picks, flow cytometry, mother/daughter gates (AID 2271;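 active = GFP response above 150% of the DMSO control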;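 note: ratio of sample to DMSO plate mean so 100% equals DMSO level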); conditions: S. cerevisiae LAP4-GFP strain, 3 h, at 10 µM, stronger effect = higher value, 100 means same as DMSO control
[8] = modulators of MEP2-GFP levels in yeast, confirmation, S. cerevisiae, flow cytometry GFP, cherry picks (AID 2272;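 active = GFP response above 150% of the DMSO control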;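 note: ratio of well signal to plate DMSO mean so 100% equals DMSO level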); conditions: S. cerevisiae MEP2-GFP strain, 3 h, at 10 µM, stronger effect = higher value
[9] = modulators of CIT2-GFP expression in yeast, confirmation, S. cerevisiae, GFP fusion, cherry picks, mother/daughter gates (AID 2274); conditions: S. cerevisiae CIT2-GFP strain, flow cytometry, 3 h, at 10 µM, stronger effect = higher value
[10] = inhibitors of CD8+ T cell-vesicle binding, pilot screen, LFA-1/ICAM-1 modulator project, MLPCN validation set, flow cytometry (AID 2523;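 active = response below a set limit, under 55% cells CD8-positive and vesicle-bound, and CD8 cells' 90th-percentile brightness under 279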;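 for vesicle binding response: mean PE anti-B7-1 fluorescence of CD8+ cells relative to row control; 100% = QL9-loaded vesicles with DMSO vehicle in the same plate row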); conditions: 2C mouse CD8+ T cells, at 7 µM, stronger effect = lower value; double positive events: measured here: CD8+/vesicle+ event percentage
[11] = measured here: daughter cell gate
[12] = measured here: mother cell gate
[13] = measured here: daughter cell gate response
[14] = measured here: mother cell gate response

| SMILES | percent of DMSO control GFP [1] | GFP response vs DMSO [2] | percent response of DMSO control [3] | GFP response vs DMSO [4] | GFP response, % of DMSO [5] | GFP response vs DMSO [6] | GFP response vs DMSO [6, 11] [%] | GFP response vs DMSO [6, 12] [%] | GFP response relative to DMSO [7] | GFP response relative to DMSO [7, 13] [%] | GFP response relative to DMSO [7, 14] [%] | GFP response vs DMSO [8] | GFP response, % of DMSO [9] | GFP response, % of DMSO [9, 11] [%] | GFP response, % of DMSO [9, 12] [%] | double positive events [10] [%] | vesicle binding response [10] |
| --- | --- | --- | --- | --- | --- | --- | --- | --- | --- | --- | --- | --- | --- | --- | --- | --- | --- |
| CCOc1cc(C=O)ccc1OCCSc1ccc(C)cc1 | 94.6% (inactive) | 103% (inactive) | 77.8% (inactive) | 168% (active) | 101% (inactive) | 92.9% (inactive) | 87.7 | 96.4 | 131% (inactive) | 122 | 137 | 116% (inactive) | 93.5% (inactive) | 92.7 | 93.3 | 60.1 | 185% (inactive) |
| N=c1nc(N2CCCCC2)cc(N)n1O | 90.9% (inactive) | 143% (active) | 107% (inactive) | 86.4% (inactive) | 90.1% (inactive) | 97.4% (inactive) | 97.4 | 97.4 | 101% (inactive) | 101 | 99.3 | 98.3% (inactive) | 99.7% (inactive) | 103 | 99.7 | 59.7 | 117% (inactive) |
| CN/C(=C/[N+](=O)[O-])NCCSCc1ccc(CN(C)C)o1 | 91.7% (inactive) | 150% (active) | 108% (inactive) | 83.6% (inactive) | 87.7% (inactive) | 100% (inactive) | 101 | 99.2 | 97.9% (inactive) | 97.6 | 96.1 | 107% (inactive) | 101% (inactive) | 105 | 99.7 | 64.5 | 123% (inactive) |
| CC(=O)O[C@]1(C(C)=O)CC[C@H]2[C@@H]3C[C@H](C)C4=CC(=O)CC[C@]4(C)[C@H]3CC[C@@]21C | 98.4% (inactive) | 106% (inactive) | 90.8% (inactive) | 84.8% (inactive) | 95.7% (inactive) | 94.3% (inactive) | 95.7 | 97.2 | 98.8% (inactive) | 97.9 | 98.5 | 93.3% (inactive) | 101% (inactive) | 102 | 101 | 63.9 | 241% (inactive) |
| COc1cc2c(cc1OC)C(c1ccccc1)=NCC2 | 92.2% (inactive) | 144% (active) | 103% (inactive) | 84.2% (inactive) | 97.7% (inactive) | 98.2% (inactive) | 97.6 | 99.7 | 88.9% (inactive) | 88 | 87.6 | 100% (inactive) | 103% (inactive) | 106 | 102 | 59.5 | 202% (inactive) |
| Cc1ccc2[nH]c3c(c2c1)CCNC3=O | 99.1% (inactive) | 95.9% (inactive) | 104% (inactive) | 91.3% (inactive) | 98.7% (inactive) | 101% (inactive) | 100 | 103 | 91.4% (inactive) | 92.5 | 94.2 | 100% (inactive) | 111% (inactive) | 106 | 114 | 57.6 | 187% (inactive) |
| COc1cc(/C=C/C(=O)CC(=O)/C=C/c2ccc(O)c(OC)c2)ccc1O | 117% (inactive) | 114% (inactive) | 135% (active) | 114% (inactive) | 95.1% (inactive) | 105% (inactive) |  |  | 93.8% (inactive) |  |  | 111% (inactive) | 111% (inactive) |  |  | 61.2 | 39.9% (inactive) |
| CC(=O)[C@H]1CC[C@H]2[C@@H]3CCC4=CC(=O)CC[C@]4(C)[C@H]3[C@H](O)C[C@]12C | 93% (inactive) | 147% (active) | 99.2% (inactive) | 85.3% (inactive) | 93.3% (inactive) | 99.1% (inactive) | 99.3 | 99.7 | 100% (inactive) | 102 | 98.5 | 97.5% (inactive) | 101% (inactive) | 102 | 99.1 | 57.7 | 64.9% (inactive) |
| O=c1[nH]cc(F)c(=O)[nH]1 | 90.9% (inactive) | 119% (inactive) | 127% (active) | 77% (inactive) | 104% (inactive) | 83.5% (inactive) | 82.3 | 85.4 | 90% (inactive) | 88.8 | 93 | 101% (inactive) | 88.5% (inactive) | 87.3 | 89.8 | 52.4 | 223% (inactive) |
| CC(=O)CSc1ncnc2c1cnn2-c1ccccc1 | 90.6% (inactive) | 116% (inactive) | 92.6% (inactive) | 77.6% (inactive) | 87.3% (inactive) | 100% (inactive) | 97.6 | 100 | 106% (inactive) | 101 | 106 | 99% (inactive) | 93% (inactive) | 92 | 91.9 | 57.9 | 221% (inactive) |
